Out of some 420,000 compounds screened, about 540 (0.13%) were called active. This excerpt belongs to a sample that is enriched for actives. A number with no mark means an inactive call. Rule as the data show it: active = activity change below about -50%; inconclusive = mostly about -30% to -49%; inactive = weaker than that.
The compounds below were run against Phosphatidylinositol 4-kinase type 2-alpha (Homo sapiens) (UniProt Q9BTU6) (assay: qHTS for small molecular inhibitors of PI4K2A). Conditions: purified PI4K2A, ADP-Glo luminescence, 1 h; at 76.9 µM, active compounds read low.
Phosphatidylinositol 4-kinase type 2-alpha (Homo sapiens), sequence (Q9BTU6 whole entry, looked up): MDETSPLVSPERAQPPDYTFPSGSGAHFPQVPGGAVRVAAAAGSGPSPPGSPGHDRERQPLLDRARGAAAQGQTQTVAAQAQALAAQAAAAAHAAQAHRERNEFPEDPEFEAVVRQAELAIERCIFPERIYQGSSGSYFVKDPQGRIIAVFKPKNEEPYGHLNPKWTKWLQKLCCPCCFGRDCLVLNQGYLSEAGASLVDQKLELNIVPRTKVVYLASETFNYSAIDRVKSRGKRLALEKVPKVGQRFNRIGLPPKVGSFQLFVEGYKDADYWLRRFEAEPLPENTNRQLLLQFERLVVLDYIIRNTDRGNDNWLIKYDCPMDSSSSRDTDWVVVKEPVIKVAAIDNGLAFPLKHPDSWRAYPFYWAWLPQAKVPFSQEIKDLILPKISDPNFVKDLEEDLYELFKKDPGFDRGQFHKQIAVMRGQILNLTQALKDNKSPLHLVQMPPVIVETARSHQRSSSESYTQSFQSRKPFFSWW
From the text: The phosphatidylinositol 4-phosphate (PI4P) is emerging as a key regulator of lipid transfer in ER-membrane contact sites. The four different phosphatidylinositol 4-kinase (PI4K) enzymes generate PI4P in different membrane compartments supporting distinct cellular processes many of which are crucial for the maintenance of cellular integrity but also hijacked by intracellular pathogens. The goal of this screening project is to search for small molecular inhibitors of PI4K2A based on a high throughput screening strategy.The ADP-Glo assay was used as a starting point to develop a miniaturized version for HTS applications. To implement the HTS screen, the PI4K ADP-Glotrade mark Kinase assay (Promega, V9102) was miniaturized for the 1536-well format used at NCGC.
For the robotic screening, the ADP-Glo assay using the ADP-Glotrade mark Kinase Assay kit from Promega was miniaturized and optimized on 1536-well white solid bottom plates (Greiner Bio-one). The substrate, 1.2 mM PI, prepared in the assay buffer (40mM Tris pH7.5, 20mM MgCl2, 1mM EGTA, 0.4% Triton X-100, 0.5mM DTT, 0.5mg/ml BSA) and PI4K2A enzyme, diluted also in the assay buffer to 4ug/mL, were dispensed onto the plates in equal volumes (1microl/well), pinned with 23 nL/well tested compounds or control followed by dispensation of 1microl/well 300microM ATP. The plates were incubated for one hour. Then, 2 µL/well of ADP-Glo reagent was added and incubated for 40 minutes. Next, 4microL/well of Kinase Detection Buffer was added to the plates and incubated for additional 40 minutes. All incubation steps were performed at ambient temperature. The resulting luminescence signal was measured on Viewlux plate reader (PerkinElmer). Adenosine, a partial non-specific inhibitor, was used as a positive control at 100microM final concentration to assess the assay's quality and plate-to-plate reproducibility. We also used "no enzyme" control to gauge the assay's maximal potential inhibition (IC100).
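Also: -100% = wells without enzyme as full effect.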

| Compound | activity change, negative = inhibition |
| --- | --- |
| Cc1ccc2ncc(C(=O)Nc3ccc(OC(F)(F)F)cc3)c(=O)n2c1 | -0.27% |
| COc1ccc(C2=NC3(CCCCC3)N(CC(=O)Nc3ccc(C(C)C)cc3)C2=O)cc1 | -3.85% |
| CO[C@]1(NC(=O)CSC(F)F)C(=O)N2C(C(=O)O)=C(CSc3nnnn3CCO)CO[C@H]21 | -0.764% |
| COc1cccc(C(=O)NC(=O)Nc2ccc(-c3cc(C(F)(F)F)nn3-c3ccccc3)cc2)c1 | -3.82% |
| CSc1ccccc1N1CCN(CCCCCC(=O)NC2CCCc3ccccc32)CC1 (stereo not drawn) | 3.17% |
| CCCOC(=O)c1c(NC(=O)c2cc3nc(-c4ccc(OC)cc4)cc(C(F)(F)F)n3n2)sc2c1CCCC2 | -1.38% |
| Cc1ccccc1NC(=O)c1cc2c([nH]c1=O)CC(C)(C)CC2=O | -0.508% |
| CC(C)(C)OC(=O)N1CCC(c2c(C(=O)Nc3ccc4c(c3)OCO4)cnn2-c2ccccc2)CC1 | -3.37% |
| COc1ccc(Cl)cc1NC(=O)CSc1nc(=O)[nH]c2c1CCCC2 | 3.81% |
| CCOc1cc(-c2nnc(SCC(=O)NC3CCCC3)nc2-c2ccc(OC)c(OCC)c2)ccc1OC | 1.43% |
| O=C(CSc1nnc(-c2ccccc2F)o1)Nc1cccc(C(F)(F)F)c1 | 2.53% |
| COC(=O)c1ccccc1NC(=O)c1cc(-c2ccccc2O)no1 | -2.41% |
| O=c1cc(-c2ccccc2)[nH]c2nc(Cl)ccc12 | 3.68% |
| O=C(OCc1ccccc1)c1ccc(O)cc1 | -0.636% |
| COc1cc(OC)c(OC)cc1/C=C/c1nc2cc3ccccc3cc2c(=O)n1-c1ccc(F)c(Cl)c1 | 1.51% |
| CSc1ccccc1-c1nnc(NC(=O)c2ccc3c(c2)OCCO3)o1 | 3.71% |
| O=C(Nc1ccc(Br)cc1)c1ccc(Br)c(S(=O)(=O)NCc2ccccc2)c1 | -0.252% |
| Cc1cc2oc(C(=O)N(Cc3ccc(Cl)cc3)Cc3ccco3)c(C)c2cc1Cl | -5.36% |
| Cc1n[nH]c(=O)nc1N/N=C/c1cccs1 | -51.8% (active) |
| COc1ccc(-c2onc(C)c2C)cc1S(=O)(=O)NCCc1ccccc1 | 0.384% |
| Cc1oc2ncnc(N3CCOCC3)c2c1C(=O)NCCc1ccccc1 | 5.54% |
| CCOc1ccccc1NC(=O)CN1CCN(S(=O)(=O)c2ccc(Br)cc2)CC1 | -3.13% |
| COc1cccc(C(=O)Nc2ccc3oc(-c4ccc5ccccc5c4)nc3c2)c1 | -2.82% |
| CCOC(=O)c1cc2c(=O)n3ccccc3nc2n(Cc2ccco2)c1=NC(=O)c1ccc(F)cc1 | -8.37% |
| CC(C)CNc1ncnc2c1nnn2C | 1.45% |
| COc1cc(C(=O)N2CCN(c3ccc(Nc4ccc(C)cc4)nn3)CC2)cc(OC)c1OC | 1.58% |
| CCc1ccc2ncc3c(-c4ccc(C)cc4)nn(CC(=O)NCc4ccccc4)c3c2c1 | 8.2% |

| Compound | activity change, negative = inhibition |
| --- | --- |
| CCc1ccccc1NC(=O)c1ccc(F)c(S(=O)(=O)NC2CCCCCC2)c1 | 3.89% |
| O=C(NC1CC(=O)N(c2ccccc2)C1)c1ccco1 (stereo not drawn) | -1.35% |
| CCCCOc1ccc(C(=O)N2CC(=O)Nc3ccc(Br)cc3C2c2ccc(F)cc2)cc1 (stereo not drawn) | 0.252% |
| O=C1COc2ccc(C(=O)COC(=O)c3ccccc3Cl)cc2N1 | 1.21% |
| O=C(OC1CCOC1=O)c1ccc(-c2nc3ccccc3s2)s1 (stereo not drawn) | -52.4% (active) |
| COCCCN1CCC(NC(=O)c2cc(Cl)c(N)c3c2OCC3)CC1 | -0.718% |
| Cc1cccc(C)c1NC(=O)c1ccc(N)cc1 | 2.75% |
| COc1ccc(OCCn2cc(C(=O)C3CCCCC3)c3ccccc32)cc1 | -0.826% |
| COc1ccccc1CNC(=O)CCn1c(=O)c2ccccc2n(CC(=O)Nc2ccc(Br)cc2F)c1=O | 2.55% |
| O=c1nc(N/N=C/c2ccco2)cn[nH]1 | -22.5% |
| CCCCOc1ccc(CN2C(=O)C(=O)c3cc(Br)cc(C)c32)cc1OC | 13% |
| COc1ccc(C(=O)Nc2ccccc2C(=O)N/N=C/c2ccc(O)c(OC)c2)cc1 | -68.9% (active) |
| CCOc1ccc(NC(=O)Cn2cc(C(=O)c3ccc(C)cc3)c(=O)c3cc4c(cc32)OCCO4)cc1 | -5.72% |
| O=C(Nc1ccccc1)c1ccc2c(c1)OCCCO2 | -52.6% (active) |
| CCOc1ccc(N/C=C/C(=O)c2ccccc2)cc1 | -50.8% (active) |
| N#CCCN(C(=O)COC(=O)c1ccc2c(c1)OCCO2)c1ccccc1 | 3.66% |
| O=C(Cn1ccc(=O)[nH]c1=O)Nc1ccc(C(=O)O)c(O)c1 | -9.18% |
| COC(=O)c1nc(Cl)c(Cl)nc1N | 2.02% |
| CCOC(=O)c1[nH]c(C)c(CCC(=O)N2CCN(c3ccccc3)CC2)c1C | -2.94% |
| Cc1ccc(CNC(=O)CSc2c(C)cnc3c2c(=O)n(C)c(=O)n3C)cc1 | -1.23% |
| COc1ccccc1N1CCN(C2C(=O)c3ccccc3N2C(C)=O)CC1 (stereo not drawn) | 2.81% |
| Cc1ccc2oc(=O)c3cnn(CC(=O)NCc4ccccc4Cl)c3c2c1 | 2.09% |
| c1ccc(Cc2c(-c3ccco3)nc3c4ccccc4ccn23)cc1 | -13.4% |
| CCCCCn1c(=O)[nH]c2cc(C(=O)NCCN(C)CCCC)ccc2c1=O | 3.6% |
| Cc1cc(C)cc(OCC(=O)Nc2nc(-c3ccc(F)cc3)ns2)c1 | -6.03% |
| N#Cc1c(N2CCCCC2)nc(N)c2c(N)nc(SCC(=O)O)cc12 | -59.8% (active) |

From PubChem BioAssay AID1346378 (National Center for Advancing Translational Sciences (NCATS), 2018)
